Marburg entry inh – qHTS for inhibitors of binding or entry into cells for Marburg Virus; Potency, µM (top dose mostly 37.8 µM), for the others: at the top dose activity change, negative = inhibition, most hits filed as inhibitors; Marburg virus pseudotyped entry inhibition, cell reporter; AID 540276, 2011; actives 1.8% (n = 300,000); calls by dose curve; tested in HEK293 cells; further: potency means the concentration at half of the fitted maximal effect
Pf growth 96h – Primary qHTS for delayed death inhibitors of the malarial parasite plastid, 96 hour incubation | P. falciparum luciferase reporter growth, 96 h | Potency, µM (doses to about 28.7 µM), inactives show at the highest dose activity change, negative = inhibition, most hits filed as inhibitors | actives 6.9% (n = 320,000) | AID 504834, 2011; further: potency means the concentration at half of the fitted maximal effect
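Readout is luminescence from an integrated firefly luciferase in P. falciparum. Red cells, 2% hematocrit and 0.05% parasitemia final, were cultured with compound through two parasite generations (96 hours) at 37 C, 5% CO2.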
HCMV inh – qHTS Assay for inhibitors of the human cytomegalovirus (HCMV); actives 4.5% (n = 410,000); activity change, negative = inhibition, % at 57.5 µM; AID 1259415, 2018; HFF cells, HCMV-luciferase reporter, 72 h; hits give low values; in the data active means activity change below about -60%; inconclusive means no clear call, values can overlap the other calls; inactive means above about -39%
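Inhibition of viral replication was scored as loss of reporter luminescence in HFFs infected with HCMV-luciferase (MOI 1 PFU/cell) for 72 h; compounds tested at 2 doses, normalized to buffer and Salinomycin controls.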
Pf growth 48h – Primary qHTS for delayed death inhibitors of the malarial parasite plastid, 48 hour incubation; P. falciparum luciferase growth in erythrocytes, 48 h; Potency, µM (series often up to 28.7 µM), inactives show at the highest dose activity change, negative = inhibition, usual class: inhibitors; actives 5.9% (n = 310,000); further: potency means the concentration at half of the fitted maximal effect
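Luciferase-expressing P. falciparum in infected erythrocytes (2% hematocrit, 0.1% parasitemia final) in RPMI 1640/0.5% Albumax were exposed to compound for 48 hours at 37 C, 5% CO2; growth read as luminescence.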
Lassa entry inh – qHTS for Inhibitors of binding or entry into cells for Lassa Virus; Potency, µM (series often up to 37.9 µM), without a hit: at the top dose activity change, negative = inhibition, most hits filed as inhibitors; Lassa virus pseudotype entry inhibition, cell reporter; actives 1.2% (n = 300,000); calls by dose curve; tested in HEK293 cells; further: potency means the concentration at half of the fitted maximal effect; nearly all actives have a fitted effect of over 50% in size
HCV inh – qHTS Assay for Inhibitors of Hepatitis C Virus (HCV) | Huh7.5.1 HCVcc-Cre infection, luciferase reporter, 44 h | Potency, µM (doses to about 41.8 µM), inactives show top-dose activity change, negative = inhibition, usual class: inhibitors | actives 3.4% (n = 340,000); further: potency means the concentration at half of the fitted maximal effect
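Compounds are dispensed onto cells plated 4 h earlier at 1,000 per well, with HCVcc-Cre virus (about 0.5 moi) added next. Following 44 h of culture, luminescent signal is measured for 15 sec after 15 min with substrate at room temperature.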
Numbers without * were called inactive; ? = inconclusive; . = not tested or not shown; [ ] = another dose, or the depositor's remark. In the library only some 14% were active in any assay of this set; here they are far more common. Unless noted, the call rests on the fitted dose curve; in most records, active means well fitted inhibition curve with a large enough effect; inconclusive means small, poorly fitted or top-dose-only effect, or another doubt; inactive means no such curve, though single readings can be large or run the other way. On the % scale 0 is the no-effect control and ±100 the full control effect.

SMILES	Marburg entry inh	Pf growth 96h	HCMV inh	Pf growth 48h	Lassa entry inh	HCV inh
CSCCC(NC(=O)COc1ccccc1)C(=O)N1CCN(c2ccccc2Cl)CC1 (configuration not stated)	-16%	?	-8	?	?	?
COc1ccc2[nH]c(=O)c(CN(Cc3cccs3)C(=S)Nc3ccccc3)cc2c1	2%	4.7µM*	.	?	3%	0%
CCC(=O)c1ccc(OCC(=O)Nc2nc(-c3cccnc3)cs2)cc1	2%	?	2	?	?	14%
CCc1c(C(=O)Nc2ccc(S(=O)(=O)N3CCOCC3)cc2)csc1C	6%	16%	11	?	-21%	10µM*
CCOC(=O)c1[nH]c(C)c(C(=O)OCC)c1C	.	45%	85	.	.	?
COc1ccc(CCNC(=O)c2ccc3c(c2)c(C)c(C)n3Cc2ccc(F)cc2)c(OC)c1OC	.	.	0	.	-5%[46.1 µM]	.
Cc1ccc(O)c(C(CC(=O)N2CCCC2)c2ccccc2)c1 (configuration not stated)	0%	0.37µM*	.	-1%	3%	11%
COc1ccccc1NS(=O)(=O)c1ccc(/C=C/C(=O)O)cc1	1%[46.1 µM]	3%	-38	16%	-2%[46.1 µM]	22%
O=C(CN1C(=O)NC(Cc2c[nH]c3ccccc23)C1=O)Nc1cccc(S(=O)(=O)N2CCCCCC2)c1 (configuration not stated)	?	?	?	-20%	-15%	10µM*
COc1ccc(S(=O)(=O)N2CCC(C(=O)NCC3CC3)CC2)cc1	1%[46.1 µM]	3%	-13	10µM*	?	-10%
NC1=NC2=C(CCCC2)C2(CCCCC2)S1	?	213%	-23	13µM*	?	?
CC1=Nc2cc(C(=O)N3CCCC3)ccc2Sc2c(C)ccc(C)c21	.	27%	-100*	?	.	2%
CC(C)(C)Sc1ccc2nc3c(n2c1)CCCC3	-30%	?	-15	12µM*	-9%	?
Cc1nn(Cc2ccccc2)c(N)c1-c1ccccc1	3%[46.1 µM]	0%	-8	-5%	-18%	-16%
Cc1ccc(Nc2c(-c3ccco3)nc3ccc(C)cn23)cc1	0%[46.1 µM]	.	-15	.	-19%[46.1 µM]	.
CCOC(=O)c1cnc(-n2nc(C)cc2C)nc1Nc1cccc(C(=O)O)c1	-6%	?	-30	0%	0%	12%
Cc1cnc2c(c1SCC(=O)NCc1ccc(F)cc1)c(=O)n(C)c(=O)n2C	.	.	19	.	8%[46.1 µM]	.
Cc1ccc(NC(=O)c2c(C)oc3ccc(O)c(CN4CCCCC4)c23)c(C)c1	?	.	-20	.	-3%[46.1 µM]	.
CCOC(=O)c1ccc(NC(=O)Nc2ccc3snnc3c2)cc1	16%[46.1 µM]	.	-106*	.	10%[46.1 µM]	.
COc1ccc(-c2nc3ccc(C(=O)NCC(OC)OC)cc3nc2-c2ccc(OC)cc2)cc1	?	32%	-60*	?	-10%	?
COC(=O)c1cc(C(=O)OC)n2c(C)cc3ccccc3c12	13%[14.2 µM]	.	.	.	.	.
CCOc1ccc(NC(=O)CN(C)C(=O)CN2C(=O)c3ccc([N+](=O)[O-])cc3C2=O)cc1OCC	-21%	16%	5	7%	0%	7%
CCCc1cc(=O)oc2c(C)c(OCC(=O)Nc3cccnc3)ccc12	-9%[46.1 µM]	2.3µM*	?	3.3µM*	16%[46.1 µM]	?
CC(=O)NC(c1ccco1)c1cc(Cl)c2ccc(N(C)C)nc2c1O (configuration not stated)	.	-33%	.	?	.	.
CCCCCCC#C[C@@H]1C=C[C@H](OC(=O)OCC)[C@@H](COC(=O)OCC)O1	-12%[14.2 µM]	.	.	.	.	.
SMILES	Marburg entry inh	Pf growth 96h	HCMV inh	Pf growth 48h	Lassa entry inh	HCV inh
COc1ccc(S(=O)(=O)Nc2ccc3c(c2)n(C)c(=O)n3C)cc1OC	-5%[46.1 µM]	17%	191	25%	?	3.2µM*
CC(=O)c1ccc(-n2cc(-c3ccc(C(C)(C)C)cc3)[n+]3c2SCCC3)cc1	?	?	-98*	?	?	-3%
CN(C(=O)COC(=O)/C=C/c1cccc([N+](=O)[O-])c1)C1CCS(=O)(=O)C1 (configuration not stated)	3.5µM*	-6%	-32	-1%	-12%	-6%
CCOc1ncccc1C(=O)Nc1ccc(S(=O)(=O)NC2=NCCCCC2)cc1	-23%[46.1 µM]	-29%	12	-15%	16%	-20%
CN(C)c1cccc(C(=O)NCc2ccc(Cl)cc2)c1	0%[46.1 µM]	75%	-26	4.1µM*	-15%	0%
CC(C)NC(=O)C1(C)CCN1C(=O)C(c1ccccc1)c1ccccc1 (configuration not stated)	.	.	-6	.	.	.
Cc1ccc(-n2nc(CO)c(C(=O)NC(C)CCCc3ccccc3)n2)cc1C (configuration not stated)	-11%[46.1 µM]	.	?	.	?	.
Cc1cc(C(=O)CSc2nc3ccccc3[nH]2)c(C)n1Cc1ccco1	?	0%	-85*	57%	4µM*	?
CCn1c2ccccc2c2cc(NC(=O)COC(=O)c3ccccc3F)ccc21	2%	64%	-20	33%	11%	?
C=CCOc1c(CNc2cccc(C(=O)O)c2)cccc1OCC	22%	2%	-81*	49%	15%	17%
O=C1Nc2ccccc2C1Cc1ccccc1 (configuration not stated)	2%	7%	-7	7%	-7%	-1%
Cc1ccc(NC2=NCC(=O)N2C2CCCC2)cc1	2%[46.1 µM]	5.9µM*	21	15%	20%[46.1 µM]	16%
CCCc1cc(=O)oc2c3c(cc(OCC(=O)NCC4CCC(C(=O)O)CC4)c12)OC(C)(C)CC3 (configuration not stated)	.	1.3µM*	0	?	.	-23%
O=C(N/N=C/c1cccc([N+](=O)[O-])c1)c1cc(-c2ccc3c4c(cccc24)CC3)n[nH]1	.	?	?	0%	.	?
COCCN(C(=O)CSc1nnc(C)n1Cc1ccccc1)c1c(N)n(Cc2ccccc2)c(=O)[nH]c1=O	?	15%	.	-3%	1%	4%
CC(C)C[C@H]1CNC(=S)N1C[C@H]1CCCN1C[C@H](Cc1ccccc1)N1C[C@H](Cc2ccc(O)cc2)N(CC2CCCCCC2)C1=S	.	.	-84*	.	.	.
CCCS(=O)(=O)N1CCC(C(=O)NCCC(C)C)CC1	5%	33%	-4	5%	0%	4%
COc1cccc(C(C(=O)NC2CCCC2)N(C(=O)c2ccco2)c2ccc(NC(C)=O)cc2)c1OC (configuration not stated)	2%[46.1 µM]	49%	3	1µM*	3%	-5%
CCN1C[C@@H]2[C@@H]3C(=O)N(C)C(=O)[C@@H]3[C@](Cc3ccccc3)(C(=O)OC)N2C1=NCc1ccccc1	.	.	-3	.	.	-2%
O=C(Cn1cnc2c(nnn2-c2ccccc2)c1=O)N1CCCc2ccccc21	.	?	-25	-11%	.	-12%

High-throughput results deposited in PubChem BioAssay by National Center for Advancing Translational Sciences (NCATS).
